Measurements taken from PubChem BioAssay (Tox21).
Results filed as inconclusive are left out. The source made the active and inactive calls. Unless noted, the call rests on the fitted dose curve; in most records, active means well fitted curve in the direction sought with a large enough effect in the repeat runs; inconclusive means weak or mixed curves; inactive means no such curve, though single readings can be large; an effect the other way counts as inactive or inconclusive.

What was measured:
[1] = qHTS assay to identify small molecule antagonists of the vitamin D receptor (VDR) signaling pathway - cell viability counter screen (AID 743225); further: nearly all actives have a fitted effect of over 50% in size
Summary of the method: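 Viability counter screen run in the same wells as the beta-lactamase reporter assay: HEK 293T VDR-UAS-bla cells, 16 h compound exposure at 37C with 3 nM (final) 1-alpha,25-dihydroxyvitamin D3. CellTiter-Glo luminescence, 30 min, room temperature.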

[2] = qHTS assay to identify small molecule agonists of the NFkB signaling pathway (AID 1159509; active means well fitted curve in the direction sought with a large enough effect in the signal ratio in the repeat runs, not every such curve was filed as active; the % refers to the signal ratio; further: series mostly up to about 61 µM)
Summary of the method: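 Beta-lactamase reporter assay run in quantitative high-throughput format on an NF-kB-responsive ME-180 line, with 5 hr compound treatment and a FRET-based blue/green fluorescence readout.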

[3] = qHTS assay to identify small molecule agonists of the NFkB signaling pathway - cell viability counter screen (AID 1159515; calls by dose curve; further: series mostly up to about 61 µM; nearly all actives have a fitted effect of over 55% in size)
Summary of the method: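 Plate 2,000 NFkB-bla ME-180 cells/well; incubate overnight. Add compounds, 5 hr at 37 C. Add FRET substrate, 1.5 hr RT. Add CellTiter-Glo, 30 min RT; read luminescence.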

[4] = qHTS assay to identify small molecule agonists of the endoplasmic reticulum stress response signaling pathway (AID 1159516; active means well fitted activation curve with a large enough effect in the signal ratio in the repeat runs, not every such curve was filed as active; the % refers to the signal ratio)
Summary of the method: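 Beta-lactamase expression from the ER stress response element in HeLa reporter cells is quantified with the LiveBLAzer B/G FRET substrate, read at 405 nm excitation after 2 hr at room temperature, following 5 hr compound treatment at 37 C.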

[5] = qHTS assay to identify small molecule agonists of the endoplasmic reticulum stress response signaling pathway - cell viability counter screen (AID 1159517; calls by dose curve; further: series mostly up to about 61 µM; nearly all actives have a fitted effect of over 50% in size)
Summary of the method: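 After overnight attachment, ESRE-bla HeLa cells were treated with Tox21 library compounds for 5 hr. CellTiter-Glo luminescence, read 30 min post-addition at room temperature, reported viability.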

[6] = qHTS assay to identify small molecule antagonists of the retinoid-related orphan receptor gamma (ROR-gamma) signaling pathway - cell viability counter screen (AID 1159520); further: nearly all actives have a fitted effect of over 50% in size
Summary of the method: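 Cytotoxicity was read from cellular ATP (CellTiter-Glo luminescence) after 16 hr at 37 C with 1 uM doxycycline induction. The inducer was added 2 hr after compound transfer to Tet-on ROR gamma CHO cells.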

[7] = target: Nuclear receptor ROR-gamma (Homo sapiens) (UniProt P51449); assay: qHTS assay to identify small molecule antagonists of the retinoid-related orphan receptor gamma (ROR-gamma) signaling pathway (AID 1159521;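 further: CHO cells with doxycycline inducible ROR-gamma driving an RORE luciferase reporter; top concentration of the series differs between compounds; nearly all actives have a fitted effect of over 50% in size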)
Summary of the method: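 Luminescence readout (ONE-Glo, 30 min RT) after 16 h doxycycline induction; loss of signal scored as antagonism. CHO cells with TET-inducible RORγ and RORE-LUC reporter; compounds added 2 h before 1 uM final doxycycline.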

[8] = qHTS assay to identify small molecule agonists of the AP-1 signaling pathway (AID 1159526; calls by dose curve)
[9] = target: Retinoic acid receptor RXR-alpha (Homo sapiens) (UniProt P19793); assay: qHTS assay to identify small molecule agonists of the RXR signaling pathway (AID 1159527; calls by dose curve; further: nearly all actives have a fitted effect of over 35% in size)
Chain of Retinoic acid receptor RXR-alpha (Homo sapiens) (P19793 whole entry, looked up): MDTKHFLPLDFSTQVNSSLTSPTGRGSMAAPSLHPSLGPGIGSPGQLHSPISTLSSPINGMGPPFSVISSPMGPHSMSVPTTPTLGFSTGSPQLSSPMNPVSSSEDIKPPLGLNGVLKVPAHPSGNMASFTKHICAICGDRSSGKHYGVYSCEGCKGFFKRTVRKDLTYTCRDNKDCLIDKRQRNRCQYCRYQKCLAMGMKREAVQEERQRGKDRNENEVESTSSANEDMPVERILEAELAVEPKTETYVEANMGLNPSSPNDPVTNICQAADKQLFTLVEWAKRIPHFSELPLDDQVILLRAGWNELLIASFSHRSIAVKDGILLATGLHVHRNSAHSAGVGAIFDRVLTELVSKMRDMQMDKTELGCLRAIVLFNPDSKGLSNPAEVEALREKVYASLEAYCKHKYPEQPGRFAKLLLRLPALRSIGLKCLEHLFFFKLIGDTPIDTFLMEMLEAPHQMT
Summary of the method: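 Agonist mode; 9-cis retinoic acid positive control. HEK 293T UAS-bla reporter cells, 2% charcoal-stripped FBS, 16 hr compound exposure at 37 C/5% CO2. LiveBLAzer B/G FRET substrate 2 hr RT; ex 405, em 460/530 nm.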

[10] = qHTS assay to identify small molecule agonists of the RXR signaling pathway - cell viability counter screen (AID 1159529)
Summary of the method: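 Luminescence from CellTiter-Glo (30 min, RT) measured viability in the same wells as the beta-lactamase reporter readout. Cells: GeneBLAzer RXR-alpha HEK 293T, 2% charcoal-stripped FBS. Compound exposure 16 hr, 37 C.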

[11] = qHTS assay to identify small molecule antagonists of the retinoid acid receptor (RAR) signaling pathway - cell viability counter screen (AID 1159551); further: nearly all actives have a fitted effect of over 35% in size
Summary of the method: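 Viability of C3RL4 cells is quantified from ATP by luminescence after 6 h treatment at 37 C with compounds and 1 uM retinol.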

[12] = qHTS assay to identify small molecule antagonists of the retinoic acid receptor (RAR) signaling pathway (AID 1159552; further: nearly all actives have a fitted effect of over 50% in size)
Summary of the method: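 Luminescence from a RARE luciferase reporter in C3RL4 cells served as read-out. Cells received compounds together with 1 uM final retinol and incubated 6 hr at 37 C before detection reagent was added for 30 min at room temperature.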

[13] = qHTS assay to identify small molecule agonists of the retinoic acid receptor (RAR) signaling pathway (AID 1159553)
Summary of the method: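 Compounds dissolved in DMSO were pinned onto C3RL4 cells seeded the previous day, and plates were held 6 hr at 37 C. RARE-driven luciferase output was then read by luminescence.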

[14] = qHTS assay to identify small molecule antagonists of the estrogen related receptor (ERR) signaling pathway from Tox21 library - cell viability counter screen (AID 1224834); further: nearly all actives have a fitted effect of over 30% in size
Summary of the method: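 In this quantitative HTS format, ERR cells receive compounds in DMSO and are incubated for 17.5 h at 37 C. Live-cell protease activity is then detected with CellTiter-Fluor.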

[15] = qHTS assay to identify small molecule antagonists of the estrogen related receptor (ERR) signaling pathway (AID 1224819)
Summary of the method: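 ERR reporter cells were plated at 2,000 cells/well and left 6 h at 37 C/5% CO2 before pin-tool transfer of compounds in DMSO. After 18 h at 37 C, One-Glo was added and luminescence was read 30 min later at room temperature.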

[16] = qHTS assay to identify small molecule agonists of the estrogen related receptor (ERR) signaling pathway (AID 1224820)
Summary of the method: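 Following a 6 h settling period, 2,000 ERR cells per well receive DMSO-dissolved compounds by pin tool and incubate 18 h at 37 C; agonist activity is scored from One-Glo luminescence read 30 min post-addition.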

[17] = test system: estrogen-related receptor alpha (ERRalpha) with PGC-1alpha coactivator, human; assay: qHTS assay to identify small molecule antagonists of the estrogen related receptor signaling pathway with the pleiotropic PPARgamma coactivator (PGC) (AID 1224821; calls by dose curve)
Summary of the method: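 Screening used NTP's PGC/ERR cells, dosed via pin tool with compound in DMSO alongside positive and negative controls. After 18 h at 37 C, One-Glo reagent sat 30 min at room temperature before luminescence detection.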

[18] = qHTS assay to identify small molecule antagonists of the estrogen related receptor signaling pathway with the pleiotropic PPARgamma coactivator (PGC) cell viability counter screen (AID 1224822;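 further: series mostly up to about 46 µM; viability read after 17.5 h compound exposure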)
Summary of the method: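 Viable cell signal (CellTiter-Fluor, 30 min, 37 C/5% CO2) was measured in PGC/ERR cells after a 17.5 h compound incubation.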

[19] = qHTS assay to identify small molecule agonists of the estrogen related receptor signaling pathway with the pleiotropic PPARgamma coactivator (PGC) (AID 1224823)
Summary of the method: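 In this quantitative high-throughput screen, an 18 h, 37 C treatment of PGC/ERR cells with compounds in DMSO preceded a One-Glo luminescence read taken after 30 min at room temperature.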

[20] = qHTS assay to identify small molecule agonists of the AP-1 signaling pathway - cell viability counter screen (AID 1159525; calls by dose curve; further: nearly all actives have a fitted effect of over 55% in size)
Summary of the method: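 Intracellular ATP by Cell Titer Glo luminescence (30 min, RT) in the same ME-180 AP-1-bla wells after the 5 h compound exposure at 37 °C. Normalised to tetra n-octyl ammonium bromide and DMSO controls.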

Measured: Potency

CCOC(=O)NCCC[Si](OCC)(OCC)OCC
inactive: [1] | [2] | [3] | [4] | [5] | [6] | [7] | [8] | [9] | [10] | [11] | [12] | [13] | [14]

CCCN(CCC)C(=O)C(CCC(=O)O)NC(=O)c1ccccc1 (stereo not drawn)
inactive: [1] | [2] | [3] | [4] | [5] | [6] | [7] | [8] | [9] | [10] | [11] | [12] | [15] | [16] | [17] | [18] | [19] | [14]

Cc1c(N)cccc1N
inactive: [1] | [2] | [3] | [4] | [5] | [6] | [7] | [8] | [11] | [14]

CCCCN1C[C@H](O)[C@@H](O)[C@H](O)[C@H]1CO
inactive: [2] | [3] | [4] | [5] | [6] | [20] | [8] | [9] | [10] | [11] | [12] | [13] | [14]

CCN(O)CC
inactive: [1] | [2] | [3] | [4] | [5] | [6] | [7] | [9] | [10] | [11] | [12] | [13] | [14]

CCOC(=O)C1CC(=O)C(=C(O)C2CC2)C(=O)C1 (stereo not drawn)
inactive: [1] | [2] | [3] | [4] | [5] | [6] | [7] | [8] | [10] | [11] | [12] | [13] | [14]

CCN(CC)CCOc1ccc(Cc2ccccc2)cc1
inactive: [1] | [2] | [3] | [4] | [5] | [6] | [7] | [10] | [11]

CCCS(=O)c1ccc2nc(NC(=O)OC)[nH]c2c1 (stereo not drawn)
inactive: [1] | [2] | [3] | [4] | [5] | [6] | [7] | [8] | [9] | [10] | [11] | [12] | [13] | [14]

CCCOc1ccc2c(c1)CC[C@@H]1[C@@H]2CC[C@]2(C)C(OC)CC[C@@H]12 (stereo partly drawn)
inactive: [1] | [2] | [3] | [4] | [5] | [6] | [7] | [11] | [12] | [13] | [14]

COC(=O)N[C@H](C(=O)N[C@@H](Cc1ccccc1)[C@@H](O)CN(Cc1ccc(-c2ccccn2)cc1)NC(=O)[C@@H](NC(=O)OC)C(C)(C)C)C(C)(C)C
inactive: [1] | [2] | [3] | [4] | [5] | [6] | [20] | [8] | [9] | [10] | [11] | [12] | [14]
